# Laboratory results: article PMC4336329 (PLoS ONE, 2015)
# Hit rate of the full screen: of about 310,000 compounds, about 14,000 (4.5%) showed an effect of 50% or more. The effect is printed as a negative number. Many of the other results were omitted from the sample, so strong results are more common in it than they were.
# Target: human ether-à-go-go-related gene (hERG) potassium channel (human, UniProt Q12809)
# Test: primary screen, population patch clamp on CHO cells stably expressing hERG; higher = less effect of the substance
# 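Note: peak tail current of the secondary pulse compared with the same well before compound.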
# Sequence of human ether-à-go-go-related gene (hERG) potassium channel (Q12809 whole entry, looked up): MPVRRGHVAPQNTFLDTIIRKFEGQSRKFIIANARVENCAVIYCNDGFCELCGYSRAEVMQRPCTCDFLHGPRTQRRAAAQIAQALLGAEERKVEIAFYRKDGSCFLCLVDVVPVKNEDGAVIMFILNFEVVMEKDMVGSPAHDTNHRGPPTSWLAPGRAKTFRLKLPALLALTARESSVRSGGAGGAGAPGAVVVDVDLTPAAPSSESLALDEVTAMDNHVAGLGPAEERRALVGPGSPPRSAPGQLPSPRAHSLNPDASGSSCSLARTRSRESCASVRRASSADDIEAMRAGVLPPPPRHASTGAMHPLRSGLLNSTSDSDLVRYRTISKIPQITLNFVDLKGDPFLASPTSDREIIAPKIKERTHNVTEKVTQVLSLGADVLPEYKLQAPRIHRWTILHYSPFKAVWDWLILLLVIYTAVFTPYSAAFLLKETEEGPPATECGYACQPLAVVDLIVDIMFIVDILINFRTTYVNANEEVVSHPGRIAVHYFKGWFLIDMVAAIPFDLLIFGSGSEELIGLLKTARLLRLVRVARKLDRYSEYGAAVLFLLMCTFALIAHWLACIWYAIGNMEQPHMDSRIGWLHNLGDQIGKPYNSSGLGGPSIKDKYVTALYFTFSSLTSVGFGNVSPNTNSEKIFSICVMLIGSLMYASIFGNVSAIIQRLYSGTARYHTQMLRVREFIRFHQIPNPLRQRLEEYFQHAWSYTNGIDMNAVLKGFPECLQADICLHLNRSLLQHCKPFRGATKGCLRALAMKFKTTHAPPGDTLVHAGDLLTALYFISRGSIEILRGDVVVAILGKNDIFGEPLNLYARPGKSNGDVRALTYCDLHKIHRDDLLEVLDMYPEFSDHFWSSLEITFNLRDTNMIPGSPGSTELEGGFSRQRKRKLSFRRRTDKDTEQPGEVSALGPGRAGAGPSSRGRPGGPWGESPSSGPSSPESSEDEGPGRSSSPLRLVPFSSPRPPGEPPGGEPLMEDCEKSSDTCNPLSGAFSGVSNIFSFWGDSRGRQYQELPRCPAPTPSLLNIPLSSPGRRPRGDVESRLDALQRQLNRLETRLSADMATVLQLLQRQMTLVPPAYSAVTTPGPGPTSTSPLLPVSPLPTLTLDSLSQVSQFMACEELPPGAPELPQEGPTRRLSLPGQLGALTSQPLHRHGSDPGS
row,Compound,"hERG current change (%, negative = inhibition) at 10uM"
1,CCOc1ccc(Nc2oc(Cc3ccccc3)nc2C#N)cc1,-1.96%
2,CC1CCc2c(sc3ncnc(NCCN4CCOCC4)c23)C1 (stereo not shown),-54.6%
3,CCN(CC)C1CCN(C(=O)c2cc(COc3ccc(F)cc3Cl)on2)C1 (stereo not shown),-70%
4,O=C(CCc1cccc(Cl)c1)NC1CCCN(Cc2ccccc2F)C1 (stereo not shown),-28.3%
5,COc1ccc(O)c(CN2CCN(CCCc3ccccc3)C(CCO)C2)c1 (stereo not shown),-68.2%
6,CCc1ccc2c(c1)c(N=NC1=NC(=O)CS1)c(O)n2C,0.556%
7,O=C(Cn1ncc(N2CCCC2)c(Cl)c1=O)c1ccc(Cl)cc1,-21.2%
8,CSc1nnc2c3cc(F)ccc3n(Cc3ccccc3)c2n1,13.6%
9,CCN(CC)C(=O)Cn1cc(S(=O)(=O)CC(=O)NCc2ccccc2)c2ccccc21,-11.6%
10,O=C(NCCCN1CCN(c2cccc(Cl)c2)CC1)C1(S(=O)(=O)c2ccc(Cl)cc2)CC1,-71%
11,Cc1cc(NC(=O)/C=C/c2cccc(Cl)c2)n(-c2nc3ccccc3[nH]2)n1,-1.83%
12,CCN(C(=O)CCS(=O)(=O)c1cc2c(cc1Cl)NC(=O)CO2)c1ccccc1,-21.8%
13,CCC(C)C(=O)Nc1nnc(SCC(=O)Nc2ccccc2F)s1 (stereo not shown),10.1%
14,COc1ccc(NC(=O)[C@H](Cc2c[nH]c3ccccc23)NC(=O)[C@@H]2Cc3ccccc3CN2)cc1,-36.8%
15,Fc1ccc(C2CC(c3ccccc3)Nc3ncnn32)cc1 (stereo not shown),-45.9%
16,O=S(=O)(Nc1cccc(-n2cnnn2)c1)c1ccccc1C(F)(F)F,12%
17,Cc1ccc(N(Cc2ccccc2)C(=O)c2cc(S(=O)(=O)N3CCOCC3)ccc2N2CCCC2)cc1,5.59%
18,COc1ccc(N2CCN(CC(=O)Nc3ccccc3C(=O)NCc3ccccc3)CC2)cc1,-55.9%
19,Cc1ccc(S(=O)(=O)N2CCCCC2)cc1NC(=O)Cn1c(=O)cnc2ccccc21,9.61%
20,CCn1c(-c2cc(-c3ccc(C)cc3)nc3ccccc23)n[nH]c1=S,11.4%
21,COc1ccccc1-n1cnnc1SCC(=O)c1ccc[nH]1,-0.89%
22,CCOc1ccc(C(=O)NC(C(=O)NCCc2ccc(OC(F)F)cc2)C(C)C)cc1 (stereo not shown),-62.6%

row,Compound,"hERG current change (%, negative = inhibition) at 10uM"
1,CN(C)Cc1c(C(=O)N/N=C/c2ccncc2)nnn1-c1nonc1N,3.67%
2,O=C(NCCCN1CCOCC1)/C(=C/c1cccnc1)NC(=O)c1ccccc1,-25%
3,COC(=O)C1=C(c2ccccc2OCc2ccccc2)C[C@@H]2CC[C@H]1N2C(=O)NCc1ccc(N(C)C)cc1,10.9%
4,CCOP(=S)(OCC)SCC(=O)NC(C(=O)O)C(C)C (stereo not shown),7.13%
5,CC(=O)c1cccc(N(C(=O)Cn2nnc3ccccc32)C(C(=O)NCc2ccccc2)c2ccccn2)c1 (stereo not shown),-39%
6,COc1cccc(NC(=O)C2C3C=CC(O3)C2C(=O)O)c1 (stereo not shown),10.6%
7,Fc1cccc(CN2CCN(c3nc4nonc4nc3NC3CC3)CC2)c1,-10.3%
8,COc1ccc(Nc2cc(C)nc3ccccc23)cc1.Cl,-36.5%
9,O=S(=O)(c1cccc(COc2c(Cl)cccc2Cl)c1)N1CCOCC1,-12%
10,CCC(C)NS(=O)(=O)c1cccs1 (stereo not shown),7.86%
11,CCOc1cc(C)c(C(C)C)cc1S(=O)(=O)n1cnc(C)c1,-18.7%
12,CCOC(=O)C1CCCN(C(=O)COc2ccc(N(C)S(=O)(=O)c3ccc(C)cc3)cc2)C1 (stereo not shown),-56.8%
13,Cc1oc(-c2cccs2)nc1CN1CCN(CCC(C)C)C(CCO)C1 (stereo not shown),-27.6%
14,CC(C)(C)c1csc(NC(=O)c2cccnc2)n1,13.6%
15,Nc1cc(=O)[nH]c(SCC(=O)N2CCC(Cc3ccccc3)CC2)n1,-2.88%
16,Cc1cccc(N2CCN(C(=O)COc3cccc4c3OC(C)(C)C4)CC2)c1C,-2.16%
17,COc1ccc(CCNC(=O)CN2CCN(c3ccccc3Cl)CC2)cc1,-19%
18,COc1ccc(/C(O)=C2/C(=O)C(=O)N(CCN(C)C)C2c2ccc(F)cc2)cc1Cl (stereo not shown),13.8%
19,Cc1cc(C)n(-c2nnc(C)n2NC(=O)c2cccc(Cl)c2)n1,11.1%
20,COc1ccc(CN2CCN(C(=O)c3cccs3)CC2)cc1Br,-24.4%
21,CC(=O)/C(N=Nc1nc2c([nH]1)c(=O)n(C)c(=O)n2C)=C(\C)O,13.2%
22,CCOC(=O)CNc1ncnc2nc[nH]c12,9.53%

row,Compound,"hERG current change (%, negative = inhibition) at 10uM"
1,COc1ccc(CN2C3CCCC2CC(NC(=O)/C=C/c2ccccc2)C3)cc1 (stereo not shown),-88%
2,O=C(CN1CCN(C(=O)C2CCCO2)CC1)Nc1ccc(Cl)c(Cl)c1 (stereo not shown),-22.5%
3,Nc1ccc(C(=O)N2CCCC2)cc1CS(=O)(=O)c1ccc(Cl)cc1,-4.18%
4,O=C1c2ccccc2C2NC(=O)C3(CCCCC3)N12 (stereo not shown),7.54%
5,Cc1ccc(C)c(OCc2cc(C(=O)NC3CCN(Cc4ccccc4)CC3)no2)c1,-41.1%
6,CN(C)S(=O)(=O)c1ccc(N=Cc2c(C(F)(F)F)[nH][nH]c2=O)cc1,23%
7,O=C(NNc1ncnc2c1cnn2-c1ccc(F)cc1)c1cccs1,6.55%
8,CCOC(=O)Cn1cnc2sc(C(=O)OC)c(C)c2c1=O,11.1%
9,COc1ccccc1OCCNC(=O)C1CC(=O)N(Cc2ccccc2)C1 (stereo not shown),-10.2%
10,O=C(C1CC1)N1CCc2cc(Br)cc(S(=O)(=O)NCc3ccc4c(c3)OCO4)c21,-64.8%
11,O=C(NCc1ccncc1)C(=O)C1C(=O)Nc2ccccc21 (stereo not shown),11.6%
12,Cc1ccccc1N/N=C/c1sc(=O)n(Cc2cccc(C(=O)O)c2)c1Cl,38.9%
13,Cc1cc(C)c(CN2CCC(n3nccc3NC(=O)C3CCCC3)CC2)cc1C,-70.7%
14,Cc1c(N=Cc2ccc(-c3ccc(Cl)cc3)o2)c(=O)n(-c2ccccc2)n1C,-15.3%
15,O=C(CSc1ccc2nnc(-c3ccccc3)n2n1)N1CCCCC1,-59.7%
16,COC(=O)c1ccc(CN2CCCC(C(=O)Nc3cccc(-n4cnnn4)c3)C2)cc1 (stereo not shown),-47.7%
17,O=C(CCn1cccn1)N1CCCC(N2CCN(c3cccc(Cl)c3)CC2)C1 (stereo not shown),-54.1%
18,Cc1ccc(NC(=O)[C@H](Cc2ccccc2)NC(=O)C2CCNCC2)cc1,5.64%
19,O=C(NCCN1CCOCC1)c1cc2sccc2n1Cc1ccc(Cl)cc1,-59.9%
20,N#Cc1c(NC(=O)CSc2nc(-c3ccco3)cc(C(F)(F)F)n2)sc2c1CCCC2,12.3%
21,O=C(O)C1=C[C@H](c2coc3ccccc3c2=O)C[C@H](OCCCCO)O1,3.91%
22,COc1ccc(CC(=O)N/N=C(/C)CC(=O)N(C)c2ccccc2)cc1,9.63%

row,Compound,"hERG current change (%, negative = inhibition) at 10uM"
1,CC(=O)Nc1ccc(S(=O)(=O)N(c2cccnc2)S(=O)(=O)c2ccc(NC(C)=O)cc2)cc1,-3.89%
2,CCCn1c(NCc2cccs2)nc2ccccc21,-29.3%
3,O=C(O)CSc1nnc(Cc2ccccc2)n1-c1ccccc1,5.74%
4,CN(Cc1ccccn1)Cc1nc(COc2ccccc2)no1,-2.85%
5,CC(=O)c1cccc(CN2CCCC(CCC(=O)NCc3ccccc3F)C2)c1 (stereo not shown),-48.5%
6,CCSc1ccc2cc(OC)ccc2[n+]1CC.[I-],10.8%
7,CN(CC1CCOCC1)C(=O)c1ccc2nc(Cc3cccc(Cl)c3)oc2c1,-69.7%
8,Br.CC(C)(C)C(=O)Cn1c(NCCO)nc2ccccc21,5.72%
9,CCC(C)n1c(=N)c(C#N)cc2c(=O)n3cc(C)ccc3nc21 (stereo not shown),-70.9%
10,COc1ccc(-n2c3c(cc(C(=O)N4CCC(C)CC4)c2=O)C(=O)CC(C)(C)C3)cc1,-2.69%
11,Cc1ccc(-c2cc(C(=O)N3CCN(c4ccccc4O)CC3)c3ccccc3n2)cc1,-1.9%
12,O=C(Nc1ccccc1)c1ccc(-c2ccc([N+](=O)[O-])cc2)o1,4.73%
13,C/C(=N\NC(=O)COc1ccc(C(C)(C)C)cc1)c1ccc(-n2ccnc2)cc1,-58.9%
14,Cc1ccc(S(=O)(=O)N(CCC(=O)O)c2ccccc2)cc1,-10.5%
15,O=C(Nc1sc2c(c1C(=O)O)CCCCC2)c1cccnc1,16.7%
16,CS(=O)(=O)O.Cc1cccc(/C=C2/C(=O)/C(=C/c3ccccc3C)C3CCC2N3C)c1 (stereo not shown),6.11%
17,Cc1ccc(-c2cc(C(=O)Nc3cc(C)on3)c3ccccc3n2)cc1,4.13%
18,c1ccc2c(CN3CCCCCCC3)c[nH]c2c1,-22.4%
19,COC(=O)C(=Nc1ccccc1)/C(C(=O)C(=O)N(C)c1ccccc1)=C(\O)c1ccccc1,22.7%
20,Cc1cc(C)nc(/N=C(\N)Nc2ccc(C(C)C)cc2)n1,-67.5%
21,c1ccc(CN2CCC3(CC2)Nc2ccccc2CO3)cc1,-21.9%
22,Cc1cc(C)c2nc(N(CCCN(C)C)C(=O)c3ccc(S(=O)(=O)N4CCCCCC4)cc3)sc2c1.Cl,-20.3%
